# Laboratory results as given in PubChem BioAssay AID652180 (National Center for Advancing Translational Sciences (NCATS), 2013).
# Results filed as inconclusive are left out. Unmarked numbers belong to inactive results. Activity calls are given as the source filed them. Calls follow the shape of the dose curve; as a rule, active = well fitted inhibition curve with a large enough effect; inconclusive = small, poorly fitted or top-dose-only effect; inactive = no such curve, though single readings can be large or run the other way.
# Assay: qHTS Assay for Lipid Storage Modulators: 3T3L1 Assay against Probe and Analogs
# Conditions: 3T3-L1 lipid droplets, BODIPY imaging, oleic acid, 18-24 h; series mostly up to 46.1 µM; activity change, negative = decreased lipid storage: at the top concentration
# Text: Storing lipids as a reservoir for energy or the anabolism of elementary metabolites is a common feature of probably all cells and is conserved from bacteria to humans. The universal cellular lipid storage organelle is the so-called lipid storage droplet (LD). Although ubiquitous, LDs share a simple structure composed of a hydrophobic core that harbors the storage lipids, which is shielded by a droplet-specific phospholipid monolayer to which proteins are attached. The current model of LD biogenesis involves an incorporation of the lipid core into the membrane leaflets of the endoplasmic reticulum (ER) followed by a subsequent budding-like maturation of a LD, which ultimately pinches off. Once released, LD volume can increase by localized lipogenesis or fusion of existing droplets. Storage lipids are re-mobilized enzymatically by lipase activity. Lipase regulation in the adipocyte is heavily studied and involves multiple components including catecholamine signaling, the LD-associated proteins Perilipin and comparative gene identification-58 (CGI-58) and at least two lipases named hormone sensitive lipase (HSL) and adipocyte triglyceride lipase (ATGL). LD regulation outside of the adipocyte is poorly understood and only few components are known. However, there is an urgent need to learn more about ectopic fat depots as mislocalized storage of lipids, for example in the liver or muscle, is an eminent health problem associated with insulin resistance or the metabolic syndrome. We developed a laser-scanning cytometer assay to enable 1,536-well screening and combined the results of the small molecules screen with an RNAi database based on lipid storage. In this assay we tested analogs of the probe against a mammalian cell line (3T3L1), to see if these small molecules could disrupt lipid storage. NIH Molecular Libraries Probe Production Centers Network [MLPCN] NIH Chemical Genomics Center [NCGC] MLPCN Grant: MH085686 Assay Submitter (PI): Mathias Beller, Max-Planck-Institut fur Biophysikalische Chemie
# 3T3L1 cells were obtained from ATCC (CL-173). 4 uL of cells at 1.25 X 105 cell/mL were dispensed into 1536 well Poly-D-Lysine coated black with clear bottom imaging plates (Corning, #7356) to obtain 500 cells/well, and cultured at 37 °C, 95% humidity, and 5% CO2 overnight. The culture medium used was OPTI-MEM containing 5% fetal bovine serum (FBS). Triacsin C (Sigma-Aldrich T-4540), an inhibitor of long-chain fatty acyl CoA synthetase that blocks synthesis of triglycerides, was used as a positive control for lipid under-storage. A total of 23 nL of compounds dissolved in DMSO at different concentrations were transferred to the assay plates using a Kalypsys 1536-pin tool, the final DMSO concentration was 0.46%. One microliter of oleic acid at 400 uM (Calbiochem, #4954) was added to induce lipid droplet formation in the cells, and the plates were lidded. After 18-24 hours of incubation at 37 °C, 95% humidity, and 5% CO2, cells were fixed (8 % paraformaldehyde in PBS, 30 min, room temperature), washed three times with PBS, then stained for lipid droplet and nucleus using 4uL of PBS solution containing BODIPY lipid dye 493/503 (1:2000 dilution, Life Technologies, #3922) and Hoechst 33342 (1:1000, Life Technologies, #H3570) with Washer dispenser EL406(Biotek). Images were acquired using InCell 2000 (GE). Number of cells, number of lipids and sizes of lipids were analysis using GE Investigator software.
Structure (SMILES),Potency,"activity change, negative = decreased lipid storage"
CCOc1ccc(CCNC(=O)c2ccccc2)cc1OCC,2350 nM (active),
CCOc1ccc(CCNC(=O)c2cc3ccccc3n2Cc2ccccn2)cc1OCC,46.9 nM (active),
CCOc1ccc(CCNC(=O)c2cc3cnccc3n2Cc2cccc(C)n2)cc1OCC,,-20%
CCOc1ccc(CCNC(=O)c2cc3sccc3n2Cc2ccc(F)cc2F)cc1OCC,23.5 nM (active),
CCOc1ccc(CCNC(=O)c2cc3ncccc3n2Cc2cccc(C)n2)cc1OCC,,-26%
CCOc1ccc(CCNC(=O)c2cc3ccncc3n2Cc2cccc(C)n2)cc1OCC,,-25.1%
CCOc1ccc(CCNC(=O)c2ccc(Oc3ccccc3)cc2)cc1OCC,246 nM (active),
